# Source: PubChem BioAssay (Tox21)
# Where “and” joins values, the source holds several entries; their conditions need not be identical. Identical values can stand only once. Inconclusive results are not listed. A call without a number means that no potency is given here. Some structures have more than one record in an assay (separate samples or runs), and their calls can disagree. Calls of active or inactive are those of the source. Unless noted, calls follow the shape of the full dose curve.
# Assay: qHTS assay for small molecule agonists of the p53 signaling pathway (AID 651631); also: nearly all actives have a fitted effect of over 15% in size
# Conditions: HCT-116 p53RE-bla reporter, beta-lactamase FRET ratio, 16 h; series mostly up to 73.3 µM
# Outline: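 Beta-lactamase reporter activity under p53 response elements was quantified in HCT-116 cells by FRET fluorescence, following 16 h incubation with test compounds at 37 °C and 2 h substrate development at room temperature.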
# Potency is read from the fitted curve at half-maximal effect.
row,SMILES,Potency
1,CNC(=O)N(C)c1nnc(C(C)(C)C)s1,inactive
2,CCC(C)c1cc([N+](=O)[O-])cc([N+](=O)[O-])c1O (stereo not drawn),inactive and 864 nM (active)
3,COP(=O)(OC)OC,inactive
4,CCN(CC)C(=O)SCc1ccc(Cl)cc1,inactive
5,CCN(N=O)C(N)=O,inactive
6,Cc1ccccc1[N+](=O)[O-],inactive
7,Cc1ccc(OP(=O)(Oc2ccc(C)cc2)Oc2ccc(C)cc2)cc1,inactive
8,O=C(O)CC[N+](=O)[O-],inactive
9,CCCCC(CC)COC(=O)c1ccc(C(=O)OCC(CC)CCCC)c(C(=O)OCC(CC)CCCC)c1 (stereo not drawn),inactive
10,Nn1cnnc1,inactive
11,N[C@@H](Cc1ccc(N(CCCl)CCCl)cc1)C(=O)O,13.3 µM (active) and 26.2 µM (active)
12,c1nc[nH]n1,inactive
13,CCOP(=S)(OCC)O/N=C(\C#N)c1ccccc1,inactive
14,C[C@]12CCC(=O)C[C@@H]1CC[C@@H]1[C@@H]2CC[C@]2(C)[C@@H](O)CC[C@@H]12,inactive
15,O=c1oc2ccccc2c(O)c1C(CC(O)c1ccc(-c2ccc(Br)cc2)cc1)c1ccccc1 (stereo not drawn),21.1 µM (active) and 46 µM (active)
16,Nc1ccc(Cl)c(Cl)c1,inactive
17,ClC1C(Cl)C(Cl)C(Cl)C(Cl)C1Cl (stereo not drawn),inactive
18,CN(C)c1ccc(C(=O)c2ccc(N(C)C)cc2)cc1,605 nM (active) and 273 nM (active)
19,CCCCN(CCCC)N=O,inactive

row,SMILES,Potency
1,OCC(O)CO,inactive
2,O=C(Nc1ccc(Br)cc1)c1cc(Br)cc(Br)c1O,8.41 µM (active) and 1.53 µM (active) and 12.2 µM (active)
3,S=C1NCCN1,inactive
4,CCOC(=S)S,inactive
5,Oc1c(Cl)c(Cl)c(Cl)c(Cl)c1Cl,3.37 µM (active) and 3.43 µM (active)
6,O=P(Oc1ccccc1)(Oc1ccccc1)Oc1ccccc1,inactive
7,CC(O)CCO (stereo not drawn),inactive
8,O=P(O)(O)CCCl,inactive
9,c1ccc(NNc2ccccc2)cc1,inactive
10,CC(C)(OOC(C)(C)c1ccccc1)c1ccccc1,inactive
11,CC(C)N(C(=O)SCC(Cl)=C(Cl)Cl)C(C)C,inactive
12,O=[N+]([O-])c1ccc(O)c([N+](=O)[O-])c1,inactive
13,O=[N+]([O-])c1cccc2ccccc12,inactive
14,COP(=S)(OC)Oc1cc(Cl)c(Cl)cc1Cl,inactive
15,C=CCc1ccc2c(c1)OCO2,inactive
16,CCN(CC)N=O,inactive
17,C#C[C@]1(O)CC[C@H]2[C@@H]3CCC4=CC(=O)CC[C@]4(C)[C@H]3CC[C@@]21C,inactive
18,c1ccc(P(c2ccccc2)c2ccccc2)cc1,inactive
19,Cc1cc(Cl)ccc1OCCCC(=O)O,inactive

# Assay: qHTS assay for small molecules that induce genotoxicity in human embryonic kidney cells expressing luciferase-tagged ATAD5 (AID 651632; active = well fitted activation curve with a large enough effect in the repeat runs; also: nearly all actives have a fitted effect of over 15% in size)
# Conditions: HEK293T ATAD5-luciferase induction, 16 h; series mostly up to 83.3 µM
# Outline: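 Luminescence read-out: after 16 hr compound exposure at 37C, ATAD5-luciferase HEK293T cells received Amplite, 30 min RT, then CCD imaging. A rise in signal marks genotoxic stress.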
row,SMILES,Potency
1,CCC(C)c1cc([N+](=O)[O-])cc([N+](=O)[O-])c1O (stereo not drawn),inactive
2,CCCCC(CC)COC(=O)c1ccc(C(=O)OCC(CC)CCCC)c(C(=O)OCC(CC)CCCC)c1 (stereo not drawn),inactive
3,CN(C)c1ccc(C(=O)c2ccc(N(C)C)cc2)cc1,27 µM (active)
4,O=C(Nc1ccc(Br)cc1)c1cc(Br)cc(Br)c1O,inactive
5,Oc1c(Cl)c(Cl)c(Cl)c(Cl)c1Cl,inactive
6,CC(C)N(C(=O)SCC(Cl)=C(Cl)Cl)C(C)C,inactive
7,Cc1cc(Cl)ccc1OCCCC(=O)O,inactive

# Assay: qHTS assay for small molecule agonists of the p53 signaling pathway - cell viability (AID 651633); also: nearly all actives have a fitted effect of over 30% in size
# Conditions: p53RE-bla HCT-116 viability, ATP luminescence, 16 h; series mostly up to 83.3 µM
# Outline: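 p53RE-bla cells were treated with compound for 16 hours at 37 C. Cytotoxicity was then measured as CellTiter-Glo luminescence after 30 min at room temperature.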
row,SMILES,Potency
1,CNC(=O)N(C)c1nnc(C(C)(C)C)s1,inactive
2,CCC(C)c1cc([N+](=O)[O-])cc([N+](=O)[O-])c1O (stereo not drawn),inactive
3,COP(=O)(OC)OC,inactive
4,CCN(CC)C(=O)SCc1ccc(Cl)cc1,inactive
5,CCN(N=O)C(N)=O,inactive
6,Cc1ccccc1[N+](=O)[O-],inactive
7,Cc1ccc(OP(=O)(Oc2ccc(C)cc2)Oc2ccc(C)cc2)cc1,inactive
8,O=C(O)CC[N+](=O)[O-],inactive
9,CCCCC(CC)COC(=O)c1ccc(C(=O)OCC(CC)CCCC)c(C(=O)OCC(CC)CCCC)c1 (stereo not drawn),inactive
10,Nn1cnnc1,inactive
11,N[C@@H](Cc1ccc(N(CCCl)CCCl)cc1)C(=O)O,inactive
12,c1nc[nH]n1,inactive
13,CCOP(=S)(OCC)O/N=C(\C#N)c1ccccc1,inactive
14,C[C@]12CCC(=O)C[C@@H]1CC[C@@H]1[C@@H]2CC[C@]2(C)[C@@H](O)CC[C@@H]12,inactive
15,O=c1oc2ccccc2c(O)c1C(CC(O)c1ccc(-c2ccc(Br)cc2)cc1)c1ccccc1 (stereo not drawn),9.44 µM (active) and 51.6 µM (active)
16,Nc1ccc(Cl)c(Cl)c1,inactive
17,ClC1C(Cl)C(Cl)C(Cl)C(Cl)C1Cl (stereo not drawn),inactive
18,CN(C)c1ccc(C(=O)c2ccc(N(C)C)cc2)cc1,inactive
19,CCCCN(CCCC)N=O,inactive

row,SMILES,Potency
1,OCC(O)CO,inactive
2,O=C(Nc1ccc(Br)cc1)c1cc(Br)cc(Br)c1O,944 nM (active) and 1.08 µM (active) and 2.17 µM (active)
3,S=C1NCCN1,inactive
4,CCOC(=S)S,inactive
5,Oc1c(Cl)c(Cl)c(Cl)c(Cl)c1Cl,inactive
6,O=P(Oc1ccccc1)(Oc1ccccc1)Oc1ccccc1,inactive
7,CC(O)CCO (stereo not drawn),inactive
8,O=P(O)(O)CCCl,inactive
9,c1ccc(NNc2ccccc2)cc1,inactive
10,CC(C)(OOC(C)(C)c1ccccc1)c1ccccc1,inactive
11,CC(C)N(C(=O)SCC(Cl)=C(Cl)Cl)C(C)C,inactive
12,O=[N+]([O-])c1ccc(O)c([N+](=O)[O-])c1,inactive
13,O=[N+]([O-])c1cccc2ccccc12,inactive
14,COP(=S)(OC)Oc1cc(Cl)c(Cl)cc1Cl,inactive
15,C=CCc1ccc2c(c1)OCO2,inactive
16,CCN(CC)N=O,inactive
17,C#C[C@]1(O)CC[C@H]2[C@@H]3CCC4=CC(=O)CC[C@]4(C)[C@H]3CC[C@@]21C,inactive
18,c1ccc(P(c2ccccc2)c2ccccc2)cc1,inactive
19,Cc1cc(Cl)ccc1OCCCC(=O)O,inactive
